Bioassay records deposited in PubChem BioAssay by National Center for Advancing Translational Sciences (NCATS).
FH mod: Identification of activators of human fumarate hydratase by quantitative high-throughput screening | Fumarate hydratase, mitochondrial (Homo sapiens), P07954 | FH coupled MDH/diaphorase resazurin fluorescence, 15 min | Potency, µM (doses to about 79.9 µM), without a hit: top-dose activity change, negative = inhibition, hits mostly inhibitors | hit rate 0.22% among 54,000 | AID 1347055, 2019; also: % is scaled to controls: 0 for no effect and ±100 for the full control effect; the screen sought activators but most active calls are inhibition curves; nearly all actives have a fitted effect of over 45% in size
NTMT1 inhibitor: Primary qHTS for Inhibitors of N-terminal methyltransferase 1 (NTMT1): MTaseGlo Assay; Potency, µM (top dose mostly 114 µM), for inactives: at the highest dose activity change, negative = inhibition, most hits filed as inhibitors; hit rate 2.5% among 59,000; N-terminal Xaa-Pro-Lys N-methyltransferase 1 (Homo sapiens), Q9BV86; NTMT1 MTase-Glo SAH luminescence, purified enzyme; AID 1645870, 2021;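 also: plate controls were DMSO vehicle for no effect and no enzyme for full effect; nearly all actives have a fitted effect of over 65% in size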
Target sequence (Q9BV86 whole entry, looked up): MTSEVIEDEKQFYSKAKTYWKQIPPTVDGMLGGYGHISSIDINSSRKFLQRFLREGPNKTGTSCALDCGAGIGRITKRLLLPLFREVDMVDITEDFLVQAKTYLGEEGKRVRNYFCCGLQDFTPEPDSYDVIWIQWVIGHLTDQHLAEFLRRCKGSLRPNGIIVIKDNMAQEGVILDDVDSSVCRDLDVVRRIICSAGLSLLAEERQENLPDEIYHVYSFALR
HTT-AS promoter: Primary qHTS for Identification of Small Molecule Activators of Huntingtin-Antisense Promoter Activity. HEK293 HTT-AS promoter firefly luciferase reporter, 24 h; response scale: percent change from vehicle, -100% = no light. hit rate 0.24% among 48,000. Potency, µM (series often up to 57.5 µM), inactives show at the highest dose activity change, positive = activation, most hits filed as activators; also: nearly all actives have a fitted effect of over 55% in size
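HEK293 luciferase promoter-reporter cells (2,500/well) plated 24 h, then compounds added at up to 57.5 uM final for 24 h at 37 °C. Firefly luminescence by Dual-Glo, normalized to vehicle (0%) and zero RLU (-100%).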
HTT prom inh: Primary qHTS for Identification of Small Molecule Inhibitors of Huntingtin Promoter Activity; HEK293 HTT promoter firefly luciferase reporter, 24 h; Potency, µM (top dose mostly 57.5 µM), inactives show at the top dose activity change, negative = inhibition, usual class: inhibitors; hit rate 0.93% among 48,000; also: nearly all actives have a fitted effect of over 50% in size
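Firefly luciferase signal from promoter-reporter HEK293 cells was scaled between vehicle (0%) and zero RLU (-100%). Compounds were tested at final concentrations of up to 57.5 uM over 24 h at 37 degrees C. PTC124 at 50 uM final served as control inhibitor.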
Numbers without * were called inactive; ? = inconclusive; · = no result shown; ! = repeats disagree; [ ] = remark or other dose. Only some compounds are listed: those with a hit (about 2.6% of all), similar ones and a draw of the others. Calls follow the shape of the dose curve; as a rule, active = well fitted curve in the direction sought with a large enough effect; inconclusive = small, poorly fitted or top-dose-only effect, or another doubt; inactive = no such curve, though single readings can be large; an effect the other way counts as inactive or inconclusive. Potency is read from the fitted curve at half-maximal effect.

SMILES	FH mod	NTMT1 inhibitor	HTT-AS promoter	HTT prom inh
Cc1cc(OCCCS(C)(=O)=O)cc(C)c1-c1cccc(COc2ccc3c(c2)OC[C@H]3CC(=O)O)c1	-20%[53.3 µM]	79µM*!	-28%	-34%
O=C(CN(c1cccc(C(F)(F)F)c1)S(=O)(=O)c1ccccc1)Nc1cccc(Cl)c1	?	7%	-40%	28µM*
O=C1Cc2cc(C(=O)c3ccco3)ccc2N1	·	-5%	·	·
CCC(=O)NC(c1cccs1)c1cc([N+](=O)[O-])c2cccnc2c1OC (configuration not stated)	·	50µM*!	·	·
Cc1cc(NC(=O)c2ccc(NC(=O)Cc3ccc(Cl)c(Cl)c3)cc2)no1	·	9%	·	·
O=C(Nc1ccc2oc(-c3cccnc3)nc2c1)c1ccc(-c2ccccc2)o1	7%	?	-34%	?
Cc1cc2c(cc1S(=O)(=O)NCc1ccccc1Cl)OCC(=O)N2	-2%	-6%	-16%	-26%
N#Cc1c[nH]c2c(C(=O)N3CCN(CCc4ccc(F)cc4)CC3)cccc12	-3%	21%[57.5 µM]	·	·
CSc1ncc(C(=O)Nc2ccccc2C(F)(F)F)c(-c2ccccc2)n1	-14%	89µM*	-6%	1%
CC(=CC(=O)Nc1ccccc1C(=O)O)c1ccc2ccccc2c1	-3%[53.3 µM]	34µM*	0%	9%
Cc1cc(C)c2sc(N3CCN(C(=O)C4CC4)CC3)nc2c1	-3%	79µM*	?	0%
COc1ccc2sc(N(Cc3cccnc3)C(=O)c3cccs3)nc2c1	-3%	?	-32%	14µM*
OC/C=C/C=C/[C@H]1Cc2cc(O)cc(O)c2O1	-5%	?	·	·
Cc1nn(C(C)C(=O)N2CCN(c3ccc(Cl)cc3)CC2)c(=O)c2cc3occc3n12 (configuration not stated)	-24%	5%	-56%	25µM*
Cc1ccc(NC(=O)c2ccc(C)c(S(=O)(=O)N3CCCCCC3)c2)cc1	?	-2%	-19%	?
Cc1cccc(N2CCN(C(=O)c3cc4c(=O)[nH]c5ccc(C)cc5c4s3)CC2C)c1 (configuration not stated)	?	?	-68%	13µM*
CCc1cnn2c(NCc3ccc[n+]([O-])c3)cc(N3CCCC[C@H]3CCO)nc12	·	-15%	·	·
CC1=CCC(C(C)(C)O[C@@H]2O[C@H](CO[C@@H]3O[C@@H](C)[C@H](O)[C@@H](O)[C@H]3O)[C@@H](O)[C@H](O)[C@H]2O)CC1 (some centres not stated)	-4%[53.3 µM]	8%[29.8 µM]	·	·
Oc1cccc2cc(NCc3ccccc3F)cnc12	·	7%[57.5 µM]	·	·
c1ccc(CN(CC2=NCCN2)c2ccccc2)cc1	7%	5%[57.5 µM]	-11%	4%
N#Cc1cnc(NS(=O)(=O)c2ccc(NC(=O)Cc3ccc(Cl)c(Cl)c3)cc2)s1	·	79µM*	·	·
Cc1nnc(-c2ccc(-c3ccc(C(=O)Nc4ccc(O)c(N5CCN(C)CC5)c4)cc3)c(C)c2)o1	1%	-2%[57.5 µM]	·	·
CCN1/C(=C/C=C/c2sc3ccccc3[n+]2CC)Sc2ccccc21	1%[20.6 µM]	18µM*	-66%[25.1 µM]	?
CC1=C(C(=O)OC2CCCCC2)C(c2ccc([N+](=O)[O-])cc2)C2=C(CC(C)(C)CC2=O)N1 (configuration not stated)	-17%	?	·	·
Nc1cccc(-c2cc3c(Oc4cccc(O)c4)ncnc3[nH]2)c1	-1%	22µM*!	-21%	?
SMILES	FH mod	NTMT1 inhibitor	HTT-AS promoter	HTT prom inh
O=c1[nH]ccc2nc(-c3ccc(CN4CCC(c5nc(-c6ccccn6)n[nH]5)CC4)cc3)c(-c3ccccc3)cc12	?	27%[57.5 µM]	·	·
CCN(Cc1cc(Nc2nc(C)cn3c(-c4cn[nH]c4)cnc23)sn1)C(C)(C)CO	-13%	?	·	·
O=C1Nc2ccc(C(=O)c3ccco3)cc2/C1=C/c1cc(Cl)c(O)c(Cl)c1	·	4µM*	·	·
CCOc1ccc(NCc2cccn2-c2nnc(N3CCC(C(=O)NCc4ccc(C)cc4)CC3)s2)cc1	-18%	2%	-52%	14µM*
C[N+](C)(CCOc1ccccc1)Cc1cccs1	-5%[53.3 µM]	14µM*	-7%	5%
CC(C)Cc1ccc(S(=O)(=O)N2CCC(c3ccncc3)CC2)cc1	-8%	?	-80%	16µM*
COc1ccccc1NC(=O)c1ccc2ccccc2c1	·	3%	·	·
CCOc1ccc(CNC(=O)c2ccc(Sc3ccc(Cl)cc3)c(NC(C)=O)c2)cc1OC	?	89µM*	-34%	?
COc1ccc(N2CCN(c3ncnc4c3nc3n4CCCCC3)CC2)cc1	-25%	?	-55%	?
Cc1cc2ccccc2n1-c1ccc(C(=O)N2CCC(C(=O)NCc3ccc(Cl)cc3)CC2)s1	-27%	-5%	-39%	14µM*
Cc1ccc(C(=O)CSc2nc(C)cc(C)c2C(=O)Nc2cccc(C)c2)cc1	-18%	50µM*	-14%	?
Cc1nnc(-c2cnn(C)c2N)n1CCCc1ccccn1	·	6%	·	·
COCCCNC(=O)Cn1c(=O)n(Cc2ccc(C(=O)NCc3ccc(C)cc3)cc2)c(=O)c2ccccc21	-8%	79µM*	-14%	3%
O=C(Nc1ccc(-c2ccccc2)nc1)c1cccs1	·	12%	·	·
COc1ccc(Cl)cc1Nc1sc(C(=O)c2ccccc2)c(N)c1C(=O)Nc1ccccc1	-18%	-8%	-29%	28µM*
COc1ccc(-c2nc3ccccc3o2)cc1NC(=O)COc1ccc(C)c(C)c1	-6%	-19%	?	23%
O=C(O)CC1(O)C(=O)Nc2ccccc21 (configuration not stated)	-19%	?	·	·
Cc1cccc(N2CCN(c3ncnc4onc(C)c34)CC2C)c1 (configuration not stated)	-41%	-6%	-93%	13µM*
CC1(c2ccccc2)CC(C)(C)N(C(=O)c2cccc(Cl)c2)c2ccccc21 (configuration not stated)	-18%	1%	-26%	?
COc1cc(OC)c(NC(=O)Nc2cccc(OCc3cc(=O)n4ccccc4n3)c2)cc1Cl	-13%	79µM*	16%	14%
CCCOc1ccc(/C=C/C(=O)Nc2sc(C)c(C)c2C(=O)OCC)cc1OC	0%	79µM*	-13%	-10%
